Article PMC4336329 (PLoS ONE, 2015)
The campaign covered roughly 310,000 compounds. About 14,000 (4.5%) showed an effect of 50% or more. The effect is printed as a negative number. The list comes from a sample in which strong results are over-represented; it also holds similar structures and randomly drawn compounds.

Biological target: human ether-à-go-go-related gene (hERG) potassium channel (human, UniProt Q12809)
Experiment: primary screen, population patch clamp on CHO cells stably expressing hERG; higher = less effect of the substance
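Further: peak tail current of the secondary pulse compared with the same well before compound.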

Sequence of human ether-à-go-go-related gene (hERG) potassium channel (Q12809 whole entry, looked up): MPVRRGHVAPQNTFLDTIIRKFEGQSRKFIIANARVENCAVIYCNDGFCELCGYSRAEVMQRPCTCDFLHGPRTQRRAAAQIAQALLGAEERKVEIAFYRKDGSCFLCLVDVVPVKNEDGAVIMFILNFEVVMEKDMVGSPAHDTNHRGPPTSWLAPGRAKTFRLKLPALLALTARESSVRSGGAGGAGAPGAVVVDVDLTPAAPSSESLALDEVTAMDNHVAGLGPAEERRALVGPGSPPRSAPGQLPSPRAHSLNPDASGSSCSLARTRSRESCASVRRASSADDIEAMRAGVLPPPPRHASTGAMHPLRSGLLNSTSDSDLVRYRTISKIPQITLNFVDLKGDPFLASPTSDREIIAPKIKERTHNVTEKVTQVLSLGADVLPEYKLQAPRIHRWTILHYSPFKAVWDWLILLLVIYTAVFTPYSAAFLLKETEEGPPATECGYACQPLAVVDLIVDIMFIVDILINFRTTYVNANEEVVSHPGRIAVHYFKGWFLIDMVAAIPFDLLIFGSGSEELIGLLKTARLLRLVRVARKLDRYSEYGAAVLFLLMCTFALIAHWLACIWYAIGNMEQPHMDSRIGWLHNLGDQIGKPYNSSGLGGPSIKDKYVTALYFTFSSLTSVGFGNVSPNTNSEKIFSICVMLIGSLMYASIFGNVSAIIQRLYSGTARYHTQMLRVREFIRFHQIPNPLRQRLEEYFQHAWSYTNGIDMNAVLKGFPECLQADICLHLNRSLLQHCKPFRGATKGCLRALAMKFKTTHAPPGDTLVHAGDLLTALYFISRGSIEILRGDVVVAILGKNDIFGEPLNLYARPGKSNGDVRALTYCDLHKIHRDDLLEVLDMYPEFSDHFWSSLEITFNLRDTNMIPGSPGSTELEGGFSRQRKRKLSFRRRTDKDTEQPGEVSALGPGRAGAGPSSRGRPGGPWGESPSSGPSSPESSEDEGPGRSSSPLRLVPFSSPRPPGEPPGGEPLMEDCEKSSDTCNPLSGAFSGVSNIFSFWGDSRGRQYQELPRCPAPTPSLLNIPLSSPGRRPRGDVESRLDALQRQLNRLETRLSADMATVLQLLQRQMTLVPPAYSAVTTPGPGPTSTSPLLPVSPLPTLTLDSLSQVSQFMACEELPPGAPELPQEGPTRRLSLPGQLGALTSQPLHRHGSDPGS

| Structure (SMILES) | hERG current change (%, negative = inhibition) at 10uM |
| --- | --- |
| CCN(Cc1nc2ccccc2c(=O)[nH]1)Cc1nc2cc(OC)c(OC)cc2c(=O)[nH]1 | 14.9% |
| Cc1c(C(=O)N2CCCC2)nnn1-c1nonc1N | 8.67% |
| COC(=O)C1=C(C)N(c2ccc(C)c(C)c2)/C(=C/c2cccs2)C1=O | -17.7% |
| Cc1ccc(C)c(S(=O)(=O)N2CCCOC2CNC(=O)C(=O)NCc2ccccn2)c1 (stereo not drawn) | 5.01% |
| O=C(CO/N=C/c1ccccc1OC(F)F)NCc1cccs1 | -12.9% |
| Cc1cccc(N(CC(=O)NCCSCc2ccccc2)S(C)(=O)=O)c1 | 26.5% |
| Cc1cc(=O)n2nc(N3CCC(C(=O)NCc4cccc(Br)c4)CC3)sc2n1 | -51.4% |
| O=C(O)C(=O)O.O=C(c1ccccc1)c1ccc(OCCCN2CCCCC2)cc1 | -66.4% |
| CCOC(=O)COc1nc(Nc2ccccc2C)nc(N(C)C)n1 | 1.92% |
| O=S(=O)(c1ccccc1)N1CCCCC1c1cccnc1 (stereo not drawn) | 2.3% |
| O=C(CN1CCN(CCC(=O)Nc2ccccc2F)CC1)Nc1ccc(F)cc1 | -72.6% |
| C=CCNC(=S)N1CCN(Cc2ccccc2)CC1.O=C(O)C(=O)O | 6.48% |
| NCC(O)CN(c1ccccc1)c1ccccc1 (stereo not drawn) | 12% |
| O=S(=O)(Cc1cc(-c2ccccc2Cl)no1)c1ccccc1 | -51% |
| CCC1C(=O)N=C(SCC(=O)Nc2ccc(C)cc2)N(c2ccccc2)C1=O (stereo not drawn) | 19.4% |
| COc1ccc(CCC(C)NCc2ccc(Cl)c(Cl)c2)cc1 (stereo not drawn) | -53.7% |
| CC(=O)c1cc(F)c(N2CCN(C(=O)Cc3ccccc3)CC2)cc1C | -11.5% |
| N#CCCn1cc(C(=O)Nc2ccccc2Cl)c(-c2ccc(F)cc2)n1 | 14% |
| CCCCCOC(=O)Cn1c(=O)oc2ccc(C)cc21 | -10.6% |
| COc1ccccc1-n1cnnc1SCc1csc(-c2ccccc2)n1 | -20.9% |
| COCCCNC(=O)c1cn(-c2cccc(OC)c2)c(=O)c2ccccc12 | 18.1% |
| Cc1ccccc1CN1CCC(n2nccc2NC(=O)CCOc2ccccc2)CC1 | -44.9% |

| Structure (SMILES) | hERG current change (%, negative = inhibition) at 10uM |
| --- | --- |
| O=C(Nc1nnc(-c2ccc(Br)cc2)o1)C1=COCCO1 | 3.07% |
| S=C(c1ccc(-c2cccc(Cl)c2)o1)N1CCOCC1 | 2.46% |
| O=C(Nc1ccc(OCc2ccccc2Cl)cc1)c1cccnc1 | 1.02% |
| O=C(Cc1ccccc1)N[C@@H](Cc1ccccc1)C(=O)O | 7.29% |
| CC1CC(C)CN(C/C=C/c2ccccc2[N+](=O)[O-])C1 (stereo not drawn) | -55.9% |
| COc1ccc(CCNc2nc(-c3cccnc3)nc3ccccc23)cc1OC | -1.54% |
| COc1cc(-c2nc(C(=O)NC3CCN(Cc4ccccc4)CC3)cc3c2[nH]c2ccccc23)cc(OC)c1OC | -59.6% |
| Cc1cc(NC(=O)c2cc(-c3ccco3)on2)n(-c2ccccc2)n1 | -0.313% |
| CC(C)COc1ccc(C(=O)OCCN2CCOCC2)c(O)c1.Cl | -25.2% |
| N/C(=N\c1nc2ccccc2o1)NC(=O)c1ccc(Cl)cc1 | 35.6% |
| Cc1c(NC(=O)CSc2nnc(N)s2)c(=O)n(-c2ccccc2)n1C | -10.4% |
| COc1ccc(NC(=O)NNC(=O)COc2ccc3cc(Br)ccc3c2)c(OC)c1 | 19.2% |
| COc1ccccc1CNC(=O)COC(=O)c1cc([N+](=O)[O-])ccc1N1CCOCC1 | -48.9% |
| COc1cc2nc(N(CCCN(C)C)C(=O)c3ccc(S(=O)(=O)N4CCc5ccccc5C4)cc3)sc2cc1OC.Cl | -9.41% |
| CCOc1ccc(NC(=O)CN2CCN(CC(=O)Nc3ccc(F)c(F)c3)CC2)cc1 | -78.3% |
| O=C(Nc1ccccc1C(=O)NCCCN1CCOCC1)c1ccc(Cl)cc1 | -15.5% |
| Cc1ccc(OCC(=O)NNC(=S)NC(=O)C2CC2)c(C)c1 | 23.2% |
| Cc1cc(NC(=O)COC(=O)c2n[nH]c3ccccc23)no1 | 8.9% |
| COc1ccccc1C1CCN(Cc2ccc(Cl)c(Cl)c2)CC1 | 12.3% |
| O=C(c1ccccc1-c1nc2ccccc2[nH]1)N1CCOCC1 | -5.47% |
| O=[N+]([O-])c1cccc(-c2nnn(C34CC5CC(CC(C5)C3)C4)n2)c1 | 5.85% |
| COc1ccc(C(=O)NC(C)c2ccc(-n3ccnc3)cc2)c(OC)c1OC (stereo not drawn) | -53.1% |

| Structure (SMILES) | hERG current change (%, negative = inhibition) at 10uM |
| --- | --- |
| CC(=O)N1CCc2cc(S(=O)(=O)NCCC(=O)NC3CCCc4ccccc43)ccc21 (stereo not drawn) | 2.54% |
| O=C(NC(Cc1ccccc1)C(=O)O)/C(=C/c1cccc([N+](=O)[O-])c1)NC(=O)c1ccco1 (stereo not drawn) | -11.4% |
| CCOc1ccc(N2CC(O)(c3cccs3)[N+]3=C2CCCC3)cc1.[Br-] (stereo not drawn) | -69.7% |
| COC(=O)CSc1ccc2nnc(CCNS(=O)(=O)c3ccccc3)n2n1 | 24.3% |
| CCc1cc2c(NCCC(=O)O)ncnc2s1 | 4.76% |
| CCC1=NN2C(=N)/C(=C\c3cccn3-c3c(C)cccc3C)C(=O)N=C2S1 | -79.4% |
| Cc1ccc2nc(SCC(=O)N3CCC(Cc4ccccc4)CC3)nc(=O)n2c1 | -65% |
| COc1ccc(NC(=O)CN(c2ccc(OC)c(Cl)c2)S(=O)(=O)c2ccccc2)c(OC)c1 | 8.77% |
| Cc1ccc(-c2noc(C3CCCN(C(=O)c4cccc(Cl)c4)C3)n2)o1 (stereo not drawn) | -43.4% |
| O=C1C2(c3ccccc3)CN(CCO)CC1(c1ccccc1)CN(CCO)C2 | -10.6% |
| Cc1ccc(C(=O)NC(=S)Nc2ccc(N3CCN(C(=O)c4ccco4)CC3)cc2)cc1 | 17.1% |
| COc1ccc(N2CCN(C(=O)C3CCN(S(=O)(=O)c4cccs4)CC3)CC2)cc1 | -49.3% |
| C#CCNC(=O)C1=C[C@@H](c2ccc(C(F)(F)F)cc2)C[C@@H](OCCCCO)O1 | -53.8% |
| O=C1C=C(Nc2ccc(Cl)cc2)CC(c2ccc(Cl)cc2)C1 (stereo not drawn) | -2.27% |
| Cc1c(-c2cc(C(=O)O)no2)cnn1C | 32.4% |
| COc1cccc(C(=O)NNS(=O)(=O)c2ccc(F)cc2)c1 | 9.31% |
| O=C(O)CSCC(=O)N1CCN(c2ccnc3cc(Cl)ccc23)CC1 | 9.15% |
| Cc1ccc(-n2ncc(C(=O)NCC3CCN(C4CCCC4)C3)c2C2CCN(C(=O)OC(C)(C)C)CC2)cc1 (stereo not drawn) | -20.4% |
| O=C(c1ccccc1F)N1CCc2ccccc21 | -7.14% |
| CCOc1ccc2nc(N3CCC(C(=O)NCCCN4CCOCC4)CC3)sc2c1 | -17.7% |
| CN1CCN(CCCCOc2cccc3ccccc23)CC1.Cl | -27.4% |
| CCOC(=O)C1(CC2CCCCO2)CCN(Cc2nc(C(C)C)cs2)CC1 (stereo not drawn) | -5.24% |

| Structure (SMILES) | hERG current change (%, negative = inhibition) at 10uM |
| --- | --- |
| O=C(CCN1C(=O)/C(=C/c2ccccc2Cl)SC1=S)NNC(=O)c1ccccc1O | -6.37% |
| Cc1ccc(O)c(-c2cc(C(=O)Nc3c(C)n(C)n(-c4ccccc4)c3=O)[nH]n2)c1 | 8.4% |
| Cc1cc(=O)n(C)c(=O)n1CCCCOc1cccc([N+](=O)[O-])c1 | -14.5% |
| Nc1nc(-c2ccccc2)c(-c2ccccc2)s1 | -2.18% |
| O=C(Nc1ccccc1)OCc1ccccn1 | 10.8% |
| CCOC(=O)C1(CC2CCCCO2)CCN(Cc2nc3ccccc3[nH]2)CC1 (stereo not drawn) | -19.5% |
| COCCCNC(=O)CNC(=O)c1nn(-c2ccc(OC)c(Cl)c2)c(=O)c2ccccc12 | 8.9% |
| CN1CCN(c2ccccc2NC(=O)c2ccc(-c3ccc(Cl)c(Cl)c3)o2)CC1 | -3.73% |
| CCCN1C(=O)CC(C(=O)OC)=C1C | 12.9% |
| O=C(CC1C(=O)NCCN1Cc1ccc(-c2ccccc2)cc1)NCCCn1ccnc1 (stereo not drawn) | 14% |
| CN1C[C@@H]2C(c3ccc(C(F)(F)F)cc3)C3(c4ccccc4)CC2(C3)[C@H]1c1ccccc1 (stereo partly drawn) | -1.14% |
| COC(=O)N1[C@H](C)C=C[C@]1(Cc1ccccc1)C(=O)NCCCNc1ncc(C(F)(F)F)cc1Cl | -10.5% |
| CCC(CC)C(=O)N1N=C(c2ccc(NS(C)(=O)=O)cc2)CC1c1ccc(C)cc1 (stereo not drawn) | -7.85% |
| O=C(Nc1ccccc1)Nc1nnc(Cc2ccc(F)cc2)s1 | 20.1% |
| COC(=O)[C@@]1(Cc2ccc(F)cc2)[C@H]2c3cc(C(=O)N(C)C)n(Cc4ccccn4)c3C[C@H]2CN1C(=O)c1ccccc1 | -53.4% |
| COC(=O)C1=C(c2ccc(F)cc2OCc2ccccc2)C[C@@H]2CC[C@H]1N2C(=O)NCCCc1ccccc1 | 4.96% |
| Cc1ccc(N2C(=O)C3CC(c4ccccc4)=C4C5C=CC(C6C(=O)N(c7ccc(C)cc7)C(=O)C56)C4C3C2=O)cc1 (stereo not drawn) | -73.6% |
| O=C(CCc1nnc2n(Cc3ccc(F)cc3)c(=O)c3ccccc3n12)NCCCN1CCOCC1 | -16.4% |
| Cc1occc1-c1nnc(SCCNCCO)o1.O=C(O)C(=O)O | 63.6% |
| CN(CC(=O)Nc1ccc(SC(F)F)cc1)C1CCCCC1 | -70% |
| CN(C)S(=O)(=O)c1cccc(NC(=O)Cn2cnc3ccccc3c2=O)c1 | 8.28% |
